H9c2 protect: myocardial damage modulation in H9c2 cells | H9c2 cardiomyocytes, H2O2 injury protection, ATPLite, 2 h | protection from H2O2 cell death, % at 20 µM | 360,000 tested, 0.63% active;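 active = compounds giving at least 50% protection of heart cells from peroxide-induced death in the single-dose screen, raw or plate-pattern-corrected value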
CRFR2-BP ag: agonists of human CRF-binding protein/CRF-R2 receptor complex; activation, % at 13.2 µM; HEK293 CRF-R2/CRF-BP, calcium dye fluorescence (FLIPR); percent of saturating CRF peptide response; 350,000 tested, 0.46% active;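 active = activation of at least 50%, plus an integration ratio under a set limit after plate pattern correction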
FAS-TE inh: blocks the thioesterase domain of human fatty acid synthase; inhibition, % at 15 µM; recombinant FAS-TE, OMFH fluorogenic substrate, fluorescence endpoint; 360,000 tested, 0.67% active; P49327;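 active = compounds whose normalised, plate-corrected inhibition of enzyme fluorescence in the single-dose primary screen is 50% or more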
PfGluPho inh: PfG6PD (Plasmodium falciparum) enzyme inhibition | 350,000 tested, 0.78% active | PfGluPho enzyme, NADPH resazurin-diaphorase fluorescence | AID 504690 | inhibition, % at 20 µM;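 active = inhibition reaching at least a set limit at 20 µM in the primary screen, cut at about 59% in these data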
aDG glyco up: increases alpha dystroglycan glycosylation | Pro5-aDG cells, alpha-DG glycosylation AlphaScreen (IIH6); 0% Pro5, 100% B10-LARGE cell signal | activation, % at 10 µM | 360,000 tested, 0.22% active;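 active = activation of at least 8% versus controls, or a plate z-score of at least 8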;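 note: Pro5 are CHO cells carrying HIG-tagged alpha-DG that lacks glycosylation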
CRFBP-R2 block: CRF-BP/CRF-R2 complex antagonism; HEK293 CRF-R2/CRF-BP, CRF-induced calcium fluorescence; inhibition, % at 11.8 µM; 350,000 tested, 0.59% active; AID 588475;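 active = inhibition of the ligand-induced calcium signal above about 50% at the single tested concentration, limit read from the data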
Large screens that a line does not name were inactive. Sampled rows, rich in hits. Any-hit rate of the full collection: about 3.2%.

O=C(Nc1nc(-c2ccccc2)cs1)c1ccccc1NS(=O)(=O)c1ccc(F)cc1	CRFR2-BP ag 65, CRFBP-R2 block 101
O=S(=O)(Nc1cccc2ccccc12)c1ccccc1	none
O=C(CCc1nnc(CCc2ccccc2)o1)NC(c1cccnc1)C(F)(F)F (stereo unspecified)	none
COc1ccc(CCC2(C)NC(=O)N(C(C)C(=O)N3c4ccccc4CC3C)C2=O)cc1 (stereo unspecified)	none
COc1ccc(CCN(Cc2cccs2)S(=O)(=O)c2ccc(C(=O)O)cc2)cc1OC	none
O=C1/C(=C/c2ccc(N3CCCC3)cc2)NC(=S)N1C1CC1	CRFR2-BP ag 176.2
COCCNC(=O)C(c1ccc(F)cc1)N(C(=O)CCC(=O)Nc1nccs1)c1ccc(C)cc1 (stereo unspecified)	none
COc1cccc(CNC(=O)CN(C)S(=O)(=O)c2ccc3c(c2)n(C)c(=O)c(=O)n3C)c1	none
CCOC(=O)c1ccc(Nc2sc(C(=O)c3cccc([N+](=O)[O-])c3)c(N)c2C#N)cc1	none
NC(=O)c1ccccc1OCC(=O)Nc1cccnc1Cl	H9c2 protect 52.6
Oc1cccc(/C=N/N=C/c2cccc(O)c2O)c1O	none
COc1ccc(/C=C/C(=O)NCCSCc2ccco2)cc1OC	CRFBP-R2 block 66
N#Cc1cnn2cc(-c3ncc(C(F)(F)F)cc3Cl)cnc12	H9c2 protect 59.1
C=CCC[C@H](Cc1ccc(F)cc1)C(=O)OC[C@@H](Cc1c[nH]c2ccccc12)NC(=O)[C@@H](CC=C)CC(=O)NCCO	H9c2 protect 68
Cc1ccc(C(=O)OCC(=O)Nc2sccc2C(N)=O)cc1NC(=O)c1ccco1	H9c2 protect 94
N#Cc1c(-c2ccco2)cc(C2CC2)nc1N	none
CCN1CCN(c2ccc(S(=O)(=O)N3CCOCC3)cc2NC(=O)c2ccccc2SC)CC1	none
C=CCn1c(SCC(=O)c2ccc(O)c(O)c2)nnc1-c1cccc(OC)c1	H9c2 protect 54
CCS(=O)(=O)N1Cc2ccccc2CC1C(=O)Nc1nnc(SCc2c(Cl)cccc2Cl)s1 (stereo unspecified)	none
CC(C)NC1=C(Cl)C(=O)c2ccccc2C1=O	aDG glyco up 6.3
COc1ccccc1NS(=O)(=O)c1cc(NC(C)=O)ccc1N1CCCCC1	none
CCOc1cccc(-c2c(C(=O)N/N=C/c3cccs3)nnn2-c2nonc2N)c1	none
O=c1cc(-c2ccc(F)cc2)oc2ccccc12	CRFBP-R2 block 99
CCOC(=O)c1ccccc1NC(=O)c1ccc2c(=O)n3c(nc2c1)CCCCC3	H9c2 protect 51
COc1ccccc1N1CCN(C2CCN(C(=O)COc3ccccc3)CC2)CC1	none
Cc1cc(C(=O)CSc2nncs2)c(C)n1-c1c(C)n(C)n(-c2ccccc2)c1=O	none
Cc1cc(=O)oc2cc(OCC(=O)N3CCN(C(=O)C4COc5ccccc5O4)CC3)c(Cl)cc12 (stereo unspecified)	H9c2 protect 58
CN1C(=O)c2ccc(N3CCCC3)cc2C1=O	none
COc1ccc([C@H]2CC(=O)C=C(c3cc4ccccc4c4ccccc34)C2)cc1	none
CCOC(=O)C1=NN(C(=O)c2ccccc2)C(O)(c2ccc(C)cc2)C1 (stereo unspecified)	CRFR2-BP ag 105
COc1ccccc1NS(=O)(=O)c1cc(N)ccc1N1CCOCC1	none
CC1=Nc2ccccc2/C1=C\c1nc(-c2ccc(C(F)(F)F)cc2)oc1O	CRFR2-BP ag 121
C[C@]12c3[nH]c4ccccc4c3CCN1C(=O)C(CC(=O)NCC13CC4CC(CC(C4)C1)C3)C[C@@H]2C(=O)N1CCOCC1 (stereo partly specified)	CRFR2-BP ag 55.1
CCn1c(COc2ccccc2C)nc2ccccc21	CRFR2-BP ag 73.3
COc1ccc(CCNC(=O)CSc2nn(-c3ccccc3)c(=S)s2)cc1	none
CC(=O)[C@]1(O)Cc2c(O)c3c(c(O)c2[C@@H](O[C@H]2C[C@H](N)[C@H](O)[C@H](C)O2)C1)C(=O)c1ccccc1C3=O	CRFR2-BP ag 212 (no result: H9c2 protect, FAS-TE inh, aDG glyco up)
COc1ccc(OCC(=O)OCC(=O)NC2CCCCC2C)cc1 (stereo unspecified)	none
COCCN(C(=O)COC(=O)CCS(=O)(=O)c1ccccc1)c1c(N)n(Cc2ccccc2)c(=O)[nH]c1=O	none
Cc1cccc(NC(=S)NC(=O)Cc2ccccc2)c1C	CRFR2-BP ag 70.7
CCCCCC(=O)N1CC2(CC(c3cccc(NC(=O)CC)c3)=NO2)C[C@H]1C(N)=O (stereo partly specified)	CRFBP-R2 block 79
Cc1nc(NC(=O)c2cccc(Cl)c2)sc1C(=O)N1CCCCC1	none
N#Cc1c(-c2ccco2)cc(-c2ccccn2)nc1N	H9c2 protect 88
O=C1N/C(=C/c2ccc(N3CCOCC3)o2)C(=O)N1c1ccccc1	CRFBP-R2 block 56
CC(C)OCCCNC1=C(Cl)C(=O)c2ccccc2C1=O	none
O=C(CN1CCN(c2ccccn2)CC1)Nc1ccc([N+](=O)[O-])cc1C(=O)Nc1ccccc1F	H9c2 protect 62.9
O=c1[nH]nc(Cc2ccccc2)c2ccccc12	H9c2 protect 64.3
O=C1COc2ccc(-c3n[nH]c(=O)c4ccccc34)cc2N1	H9c2 protect 58.8
O=C(O)c1ccc(-n2ncc3c2/C(=C/c2cccc([N+](=O)[O-])c2)CC3)cc1	CRFBP-R2 block 73
COc1cccc(NC(=S)NC(=O)Cc2ccc(Cl)cc2)c1	CRFR2-BP ag 67.9
CCCCc1nnc2c(N(C)S(=O)(=O)c3ccccc3)nc3ccccc3n12	CRFBP-R2 block 58.9
Cc1ccccc1C(=O)Nc1scc(-c2ccc(Br)cc2)c1C(=O)O	CRFBP-R2 block 68
O=C1c2ccccc2NC(c2cccs2)N1O (stereo unspecified)	none
CN(C)S(=O)(=O)c1ccc2c(c1)nc(CCC(=O)O)n2C	none
CCc1ccc(OCCOCC(O)CNC(C)(C)C)cc1 (stereo unspecified)	CRFR2-BP ag 57.6
C[C@H]1CN([C@@H](C)CO)C(=O)c2cccc(NS(=O)(=O)c3cn(C)cn3)c2O[C@H]1CN(C)S(C)(=O)=O	none
COc1ccccc1-c1nnc(Nc2nc3c(OC)cccc3s2)o1	CRFBP-R2 block 52.9
CCCCCCNC(=O)C(C(=O)OCC)C1CCCCC1 (stereo unspecified)	none

Source: PubChem
